Calls of active or inactive are those of the source. Calls follow the shape of the full dose curve.
Each compound was assayed against Thyrotropin-releasing hormone receptor (Homo sapiens) (UniProt P34981) (assay: qHTS assay to identify small molecule agonists of the thyrotropin-releasing hormone receptor (TRHR) signaling pathway (AID 1346891;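 also: HEK293 cells expressing TRHR with calcium dye readout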)). Settings: TRHR-HEK293 calcium fluorescence, agonist mode; series mostly up to 57.6 µM; activation: at the top concentration.
Sequence of Thyrotropin-releasing hormone receptor (Homo sapiens) (P34981 whole entry, looked up): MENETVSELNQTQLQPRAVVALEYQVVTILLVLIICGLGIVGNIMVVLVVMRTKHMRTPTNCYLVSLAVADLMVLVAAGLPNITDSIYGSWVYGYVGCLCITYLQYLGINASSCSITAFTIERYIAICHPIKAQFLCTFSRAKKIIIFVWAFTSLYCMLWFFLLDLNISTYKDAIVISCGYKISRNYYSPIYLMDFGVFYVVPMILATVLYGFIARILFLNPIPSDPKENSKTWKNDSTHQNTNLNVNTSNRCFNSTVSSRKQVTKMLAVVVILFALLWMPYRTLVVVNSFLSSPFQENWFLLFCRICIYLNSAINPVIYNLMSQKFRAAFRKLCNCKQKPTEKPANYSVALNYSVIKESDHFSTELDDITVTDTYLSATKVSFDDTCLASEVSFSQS
From the text: National Center for Advancing Translational Sciences [NCATS] NIH Chemical Genomics Center [NCGC] U.S. Environmental Protection Agency [EPA] National Institutes of Environmental Health Sciences [NIEHS] National Toxicology Program [NTP] Assay overview: Thyrotropin-releasing hormone (TRH) receptor (TRHR) is a G-protein-coupled receptor which binds the tripeptide thyrotropin releasing hormone. TRHR is found in the brain and, when bound by TRH, acts (through phospholipase C) to increase intracellular inositol trisphosphate. It plays a crucial role in the anterior pituitary where it controls the synthesis and secretion of thyroid stimulating hormone and prolactin. The TRHR-Hek293 assay is a cell-based assay, and it has the potential to screen G protein-coupled receptors. A compound/drug can either activate (agonist) or suppress (antagonist) GPCRs that can be monitored by levels of intracellular calcium. Using this assay, the Tox21 10K compound library was screened to identify potential TRHR agonists.
Assay Protocol Summary: The TRHR-Hek293 cells were dispensed at 1500cells/4uL/well in 1536-well black-clear bottom plates using a Multidrop dispenser. After the assay plates were incubated at a 37 C/5% CO2 incubator for 18 hours, 4 uL of Dye-Loading Solution was added to each well. The plates were incubated at 37 C for 2 hours. For agonist mode, 23 nL of compounds dissolved in DMSO, positive controls or DMSO only was transferred to the assay plate by a pin tool. The fluorescence intensity in the plates was measured using FDSS 7000EX kinetic plate reader for 3 min at 1 sec intervals. Each test compound was measured at 15 concentrations and in triplicates.
% is scaled to controls: 0 for no effect and ±100 for the full control effect.

Row | Structure (SMILES) | activation | outcome
1 | Cc1ccc2cc(C)ccc2c1 | 0.0376% (inactive) | –
2 | c1cncc([C@@H]2CCCCN2)c1 | -0.0675% (inactive) | –
3 | CCOc1cc(OP(=S)(OC)OC)nc(CC)n1 | -0.183% (inactive) | –
4 | C[C@H](CN1CCOCC1)C(C(=O)N1CCCC1)(c1ccccc1)c1ccccc1 | -0.0079% (inactive) | –
5 | CCN(CCO)CCO | 0.384% (inactive) | –
6 | CN(C)C1CCCCC1 | -0.0097% (inactive) | –
7 | Clc1cc2c(cc1Cl)Oc1cc(Cl)c(Cl)cc1O2 | -0.214% [at 0.218 µM] (inactive) | –
8 | ClCC1CO1 (stereo not given) | 0.0481% (inactive) | –
9 | O=S1(=O)OCCO1 | -0.124% (inactive) | –
10 | C=C1CC[C@@]2(O)[C@H]3Cc4ccc(O)c5c4[C@@]2(CCN3CC2CC2)[C@H]1O5 | 0.0302% [at 26.5 µM] (inactive) | –
11 | O=C(Cl)c1ccccc1 | -0.398% (inactive) | –
12 | Cn1c(CCCC(=O)O)nc2cc(N(CCCl)CCCl)ccc21 | -0.162% [at 26.5 µM] (inactive) | –
13 | CON(C)C(=O)Nc1ccc(Br)c(Cl)c1 | -0.1% (inactive) | –
14 | ClC1=C(Cl)C2(Cl)C(CBr)CC1(Cl)C2(Cl)Cl (stereo not given) | – | inactive
15 | NCCOS(=O)(=O)O | -0.218% (inactive) | –
16 | CCOC1Oc2ccc(OS(C)(=O)=O)cc2C1(C)C (stereo not given) | 0.0762% (inactive) | –
17 | O=C(O)CBr | -0.595% (inactive) | –
18 | O=C(O)C(F)(F)C(F)(F)C(F)(F)C(F)(F)C(F)(F)C(F)(F)F | -0.0157% (inactive) | –
19 | CNC(=O)NC(O)C(Cl)(Cl)Cl (stereo not given) | 0.473% [at 26.5 µM] (inactive) | –
20 | C=CC1(C)OC(=O)N(c2cc(Cl)cc(Cl)c2)C1=O (stereo not given) | – | inactive

Row | Structure (SMILES) | activation | outcome
21 | CCSC(=O)Cl | -0.123% (inactive) | –
22 | BrCC1CO1 (stereo not given) | 0.174% (inactive) | –
23 | C=CCCC#N | -0.225% (inactive) | –
24 | CCC1(c2ccccc2)CCC(=O)NC1=O (stereo not given) | -0.204% [at 26.5 µM] (inactive) | –
25 | COc1ccc(CN2CCNCC2)c(OC)c1OC | 0.538% [at 26.5 µM] (inactive) | –
26 | COc1cccc(C=O)c1 | -0.433% (inactive) | –
27 | C=C1C[C@@H]2[C@H](CC[C@]3(C)C(=O)CC[C@@H]23)[C@@]2(C)C=CC(=O)C=C12 | -0.522% [at 26.5 µM] (inactive) | –
28 | COC(=O)[C@@H](N)CCCN/C(N)=N/[N+](=O)[O-] | 0.0425% [at 26.5 µM] (inactive) | –
29 | ClC(Cl)(Cl)Cl | -0.0341% (inactive) | –
30 | O=C1CC(=O)NC(=O)N1 | -0.0868% (inactive) | –
31 | N[C@@H](Cc1ccc(Oc2cc(I)c(O)c(I)c2)c(I)c1)C(=O)O | -1.08% [at 26.5 µM] (inactive) | –
32 | CN(C)CCN(C)C | 0.187% (inactive) | –
33 | CCCCOC(C)=O | -0.115% (inactive) | –
34 | Cc1ccc(Cl)c(O)c1 | 0.128% [at 26.5 µM] (inactive) | –
35 | C=CC=O | -0.0067% (inactive) | –
36 | C/C=C/CC#N | 0.0003% (inactive) | –
37 | OP(O)c1ccccc1 | 0.0548% (inactive) | –
38 | CCCCCCC1CCOC1=O (stereo not given) | -0.0293% (inactive) | –
39 | O=C(CCl)NCO | -0.107% (inactive) | –
40 | CNC(=O)O/N=C(/CSC)C(C)(C)C | -0.308% (inactive) | –
